Results as given in PubChem BioAssay (NCATS).
Where “and” joins values, the source holds several entries; their conditions need not be identical. Equal values may be shown once. Inconclusive results are not listed. Calls of active or inactive are those of the source. Unless noted, the call rests on the fitted dose curve; in most records, active means well fitted curve in the direction sought with a large enough effect; inconclusive means small, poorly fitted or top-dose-only effect, or another doubt; inactive means no such curve, though single readings can be large; an effect the other way counts as inactive or inconclusive.

Experiments:
[1] = Cell Viability - MRC5 (AID 434; calls by dose curve;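 further: potency means the concentration at half of the fitted maximal effect; cells exposed to compound for 40 hours at 37 °C; potency reflects cytotoxicity seen as loss of intracellular ATP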); conditions: MRC5 lung fibroblast viability, qHTS
Method in brief: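 ATP luminescence read-out (CellTiter-Glo, 20 min RT) after 40 hr, 37 °C compound exposure of 1500 MRC5 cells/well. Data normalized to DMSO (basal) and 100 uM tamoxifen (100% inhibition); AC50 from standard Hill equation.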

[2] = target: Mitogen-activated protein kinase 10 (Mus musculus) (UniProt Q61831); experiment: JNK3 AlphaScreen Assay (AID 530; active means well fitted curve in either direction with a large enough effect, not every such curve was filed as active;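 further: kinase came from lysate of stimulated human HepG2 cells; signal reports phosphorylation of biotinylated GST-cJun 1-79 at Ser73 with 10 µM ATP; on the % scale 0 is the no-effect control and ±100 the full control effect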); conditions: JNK3 lysate, c-Jun phosphorylation; series mostly up to 57.1 µM
Method in brief: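 Activity was read by AlphaScreen after JNK3-containing HepG2 lysate (cytokine pre-activated) phosphorylated biotinylated GST-cJun with 10 uM ATP at room temperature. Phospho-Ser73 cJun antibody with Protein-A acceptor beads provided detection.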

[3] = Cell Viability - Mesenchymal (AID 546); conditions: mesenchymal cells viability, qHTS; series mostly up to 91.7 µM;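 further: cells exposed to compound for 40 hours before reading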
Method in brief: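 Human renal mesenchymal cells (glomerulus-derived), 1000 cells/well, 5 hr 37 °C pre-incubation; compound 40 hr, 37 °C; CellTiter-Glo, 20 min RT; luminescence; AC50 via Hill equation.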

[4] = Cellular Toxicity (caspase-3) HepG2 (AID 654); conditions: HepG2 caspase-3 activation, luminescence, 0% = DMSO only, 100% = tamoxifen; series mostly up to 92.2 µM;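 further: cells exposed to compound for 16 hours before reading; 0% = DMSO alone and 100% = caspase signal from 100 µM tamoxifen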
Method in brief: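 Caspase 3/7 activation in HepG2 is measured as rising luminescence after a 16 hr treatment at 37 °C. Values are scaled between DMSO basal and 100 uM tamoxifen, and AC50 is fitted with the Hill equation.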

[5] = Cellular Toxicity (caspase-3) Jurkat (AID 655); conditions: Jurkat caspase-3 activation, luminescence; caspase-3 activation: at 92.2 µM (top of the series), DMSO = 0%, tamoxifen = 100%;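 further: cells exposed to compound for 16 h at 37 °C before reading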
Method in brief: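 Jurkat cells (5000/well) in complete medium exposed 16 h at 37 C; caspase-3/7 activity read by Caspase-Glo luminescence after 20 min at room temperature. Normalized to DMSO and 100 uM tamoxifen; AC50 from Hill fits.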

[6] = Cellular Toxicity (caspase-3) BJ (AID 658); conditions: BJ fibroblasts, luminescence, normalized: DMSO 0%, staurosporine 100%; series mostly up to 91.7 µM
Method in brief: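 qHTS, BJ fibroblasts, 1000 cells/well; 5 hr preincubation, 16 hr compound, 37 °C; Caspase-Glo 3/7 reagent, 1 hr RT; luminescence. DMSO = 0%, 10 uM staurosporine = 100%. Hill-equation AC50.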

[7] = Cellular Toxicity (caspase-3) SK-N-SH (AID 661); conditions: SK-N-SH caspase-3 activation, qHTS; series mostly up to 91.7 µM
Method in brief: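 Cells were seeded and incubated 5 hr at 37 °C, dosed with compound over a concentration range for 16 hr, then given Caspase-Glo 3/7 reagent for 1 hr at room temperature before luminescence reading.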

[8] = Cellular Toxicity (caspase-3) H-4-II-E (AID 663); conditions: H-4-II-E rat hepatoma; Potency: caspase-3 activation; series mostly up to 92.2 µM;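 further: cells exposed to compound for 16 hr before readout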
Method in brief: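 H-4-II-E rat hepatoma, 1500 cells/well, 5 hr settle at 37 °C; compound 16 hr, 37 °C, complete medium; Caspase-Glo 3/7, 20 min RT; luminescence. DMSO = 0%, 100 uM tamoxifen = 100%; Hill-equation AC50.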

[9] = Cellular Toxicity (caspase-3) Hek293 (AID 664); conditions: HEK293 caspase-3 activation, DMSO = 0%, 100 µM tamoxifen = 100%; at 92.2 µM (top of the series);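 further: cells exposed to compound for 16 h at 37 °C before readout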
Method in brief: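 qHTS, HEK293 (human embryonic kidney), 16 h cpd exposure in complete medium. Caspase-3/7 activation = luminescence increase; normalized to DMSO/100 uM tamoxifen; Hill-fit AC50.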

[10] = Cellular Toxicity (caspase-3) N2a (AID 665); conditions: N2a cells, luminescence, normalized: DMSO 0%, 10 µM staurosporine 100%; series mostly up to 92.2 µM;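 further: compound exposure lasted 16 h at 37 °C before readout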
Method in brief: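 Caspase-3/7 activation, measured as increased luminescence from aminoluciferin release, is quantified in mouse N2a cells exposed to compounds for 16 h. Values are normalized to DMSO and 10 uM staurosporine, with AC50 derived by Hill modelling.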

[11] = Cellular Toxicity (caspase-3) Renal Proximal Tubule (AID 667); conditions: renal proximal tubule cells; series mostly up to 91.7 µM;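 further: cells exposed to compound for 16 hours at 37 °C before detection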
Method in brief: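 Freshly isolated primary rat kidney proximal tubule cells, 1000/well, treated 16 hr at 37 °C, then Caspase-Glo 3/7 luminescence after 1 hr. Normalized to DMSO and 10 uM staurosporine; AC50 from Hill fit.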

[12] = MultiTox-Fluor Cytotoxicity Assay - LYMP1-003 - Dead Cells (AID 961); conditions: LYMP1-003 lymphoblastoid cells, dead-cell protease fluorescence; series mostly up to 92.2 µM; further: nearly all actives have a fitted effect of over 70% in size
Method in brief: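 Dead-cell protease release, detected as bis-AAF-R110 fluorescence at 485/520 nm, was measured in LYMP1-003 cells after 16 h compound treatment at 37 C. AC50 values came from Hill-modeled qHTS curves normalized to DMSO (0%) and 15 uM tetraoctylammonium bromide (100%).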

[13] = MultiTox-Fluor Cytotoxicity Assay - LYMP1-003 - Live Cells (AID 962); conditions: LYMP1-003 lymphoblastoid cells, MultiTox-Fluor live-cell protease fluorescence; series mostly up to 92.2 µM;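 further: cells exposed to compound for 16 hours at 37 °C; 0% = DMSO only and full loss = 92 µM tetraoctylammonium bromide; cytotoxic hits lower the live-cell protease signal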
Method in brief: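 Acute cytotoxicity is scored as a drop in live-cell protease activity in human lymphoblastoid LYMP1-003 cells after 16 hr compound exposure at 37 C. AC50 values come from Hill-equation modelling of concentration-response data.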

[14] = Cell Viability - LYMP2-013 (AID 970); conditions: LYMP2-013 lymphoblastoid cells viability; series mostly up to 92.2 µM;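 further: cells exposed to compound for 24 h at 37 °C; 0% = DMSO only and full inhibition = tetraoctylammonium bromide control; nearly all actives have a fitted effect of over 55% in size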
Method in brief: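 Cytotoxicity is scored as a concentration-dependent drop in intracellular ATP in human lymphoblastoid cells after 24 hr compound exposure at 37 C. ATP is quantified by luciferase luminescence, and AC50 values come from Hill-equation modeling.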

[15] = target: Peroxisome proliferator-activated receptor gamma (Homo sapiens) (UniProt P37231); experiment: qHTS assay for small molecule agonists of peroxisome proliferator-activated receptor gamma signaling (AID 588536; active means well fitted curve in the direction sought with a large enough effect in the signal ratio, with a control signal flat, not every such curve was filed as active; the % refers to the signal ratio;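 further: 0% = DMSO basal wells and 100% = rosiglitazone at 2 µM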); conditions: HEK293 PPARg-UAS-bla, beta-lactamase ratio, 16 h, percent of rosiglitazone response, DMSO as zero; series mostly up to 76.7 µM
Method in brief: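 This is an agonist-mode beta-lactamase reporter assay in HEK293 PPAR-gamma-UAS-bla cells with 1% charcoal/dextran FBS. Compound titrations ran 16 h at 37 C before CCF4 detection. EC50 and efficacy are Hill fits scaled to 2 uM rosiglitazone (100%) and DMSO basal.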

[16] = qHTS assay for environmental chemicals that activate the Aryl hydrocarbon Receptor (AhR) signaling pathway (AID 651777); conditions: 1A2-DRE human hepatoma cells, luciferase, 24 h; activation: hits give high values; further: % of control where 0% means no effect; nearly all actives have a fitted effect of over 15% in size
Method in brief: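 AhR activation is scored as a rise in luciferase from a stable DRE–CYP1A2 promoter construct in human hepatoma cells. Treatment lasts 24 hr at 37 C; detection uses One-Glo after 30 min at room temperature.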

[17] = qHTS assay for cell viability of HEK293 cells (AID 743288); conditions: ATP luminescence (CellTiter-Glo), 18 h, hits give low values; further: on the % scale 0 is the no-effect control and ±100 the full control effect; nearly all actives have a fitted effect of over 50% in size
Method in brief: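 Steps: plate 2,000 parental HEK293 cells per well; incubate ≥5 h, 37 C; add compounds in DMSO; incubate 18 h, 37 C; add CellTiter-Glo; wait 30 min at room temperature; read luminescence.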

[18] = qHTS assay for cell viability of the p53RE-bla HCT-116 cell line (AID 743292); conditions: p53RE-bla HCT-116 viability, ATP luminescence, 16 h; series mostly up to 95 µM; further: on the % scale 0 is the no-effect control and ±100 the full control effect; nearly all actives have a fitted effect of over 55% in size
Method in brief: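 Quantitative high-throughput format: compounds in DMSO were pinned onto p53RE-bla HCT-116 cells (4,000/well) and incubated 16 h at 37 C. Total intracellular ATP, read by CellTiter-Glo luminescence, reflects viable cell number.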

[19] = Cell Viability - HUV-EC-C (AID 542); conditions: HUV-EC-C endothelial cell viability, qHTS; series mostly up to 92.2 µM;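 further: cells exposed to compound for 40 hours; on the % scale 0 is the no-effect control and ±100 the full control effect; nearly all actives have a fitted effect of over 35% in size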
Method in brief: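 Cells were seeded at 1000 per well and incubated 5 hr at 37 °C before compound addition. After 40 hr at 37 °C, CellTiter-Glo reagent was added for 20 min and luminescence read. AC50 values came from Hill-equation modelling.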

[20] = target: Nuclear receptor subfamily 1 group I member 2 (Rattus norvegicus) (UniProt Q9R1A7); experiment: qHTS assay for small molecule activators of the rat pregnane X receptor (rPXR) signaling pathway (AID 651751; call rule not given here; further: 0% is about no effect); conditions: rPXR reporter cells, luciferase (One-Glo), 24 h
Nuclear receptor subfamily 1 group I member 2 (Rattus norvegicus), sequence (Q9R1A7 whole entry, looked up): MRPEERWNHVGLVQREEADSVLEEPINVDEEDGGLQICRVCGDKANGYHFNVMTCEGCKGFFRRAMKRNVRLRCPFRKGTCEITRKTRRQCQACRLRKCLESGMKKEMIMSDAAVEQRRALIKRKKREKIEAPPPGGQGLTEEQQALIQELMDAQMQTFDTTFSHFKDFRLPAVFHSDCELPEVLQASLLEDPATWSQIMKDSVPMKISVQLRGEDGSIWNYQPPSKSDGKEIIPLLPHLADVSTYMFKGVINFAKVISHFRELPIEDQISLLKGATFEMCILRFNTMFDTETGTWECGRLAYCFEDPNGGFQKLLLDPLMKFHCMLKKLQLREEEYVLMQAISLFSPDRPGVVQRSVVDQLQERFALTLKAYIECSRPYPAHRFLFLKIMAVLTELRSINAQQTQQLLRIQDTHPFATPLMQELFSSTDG

Peroxisome proliferator-activated receptor gamma (Homo sapiens), sequence (P37231 whole entry, looked up): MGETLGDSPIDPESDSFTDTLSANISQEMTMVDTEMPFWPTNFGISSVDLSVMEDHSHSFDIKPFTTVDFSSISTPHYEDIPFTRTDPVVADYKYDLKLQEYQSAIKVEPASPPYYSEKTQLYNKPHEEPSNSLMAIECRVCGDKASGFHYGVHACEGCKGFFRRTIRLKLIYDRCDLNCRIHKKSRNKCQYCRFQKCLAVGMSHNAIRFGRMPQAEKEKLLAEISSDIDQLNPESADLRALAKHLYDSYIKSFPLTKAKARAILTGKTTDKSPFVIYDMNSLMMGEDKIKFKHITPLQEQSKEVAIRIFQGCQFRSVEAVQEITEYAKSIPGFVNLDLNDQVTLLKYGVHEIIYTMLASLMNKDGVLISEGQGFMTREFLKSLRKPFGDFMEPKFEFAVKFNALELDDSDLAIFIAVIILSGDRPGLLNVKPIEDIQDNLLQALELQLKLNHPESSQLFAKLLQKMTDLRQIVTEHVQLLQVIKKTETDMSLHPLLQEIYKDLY

CCCCNC(=O)n1c(NC(=O)OC)nc2ccccc21
inactive: Potency [1] > 92 µM | Potency [2] | Potency [3] | outcome [4] | caspase-3 activation [5] 7.08% | outcome [6] | Potency [7] | Potency [8] | caspase-3 activation [9] -2.55% | outcome [10] | outcome [11] | Potency [12] | outcome [13] | Potency [14] | outcome [15] | activation [16] 8.93% and 9.96% | max response [17] -16.4% and -17.6% | Potency [18]

CC(C)(Cl)Cl
inactive: Potency [1] > 92 µM | Potency [2] | Potency [19] | Potency [3] | outcome [4] | caspase-3 activation [5] -0.572% | outcome [6] | Potency [7] | Potency [8] | outcome [10] | outcome [11] | outcome [13] | Potency [14] | outcome [15] | activation [16] 0.894% | max response [17] 1.9% | max response [20] -1.57%

CC(C)(C)C(O)(CCc1ccc(Cl)cc1)Cn1cncn1 (configuration not stated)
inactive: Potency [1] > 92 µM | Potency [2] | Potency [19] | outcome [4] | caspase-3 activation [5] 2.58% | outcome [6] | Potency [7] | Potency [8] | outcome [10] | outcome [11] | Potency [12] | outcome [13] | Potency [14] | outcome [15] | activation [16] 0.583% and 1.83% | max response [17] -1.87% and -20% | Potency [18]

CSSC
inactive: Potency [1] > 92 µM | Potency [2] | Potency [19] | Potency [3] | outcome [4] | caspase-3 activation [5] -0.115% | Potency [7] | Potency [8] | caspase-3 activation [9] -3.42% | outcome [10] | outcome [11] | outcome [13] | Potency [14] | max response [17] -1.5% | Potency [18] | max response [20] -2.6%

Oc1cc(Cl)ccc1Cl
inactive: Potency [1] > 92 µM | Potency [2] | Potency [3] | outcome [4] | caspase-3 activation [5] 1.27% | outcome [6] | Potency [7] | caspase-3 activation [9] -1.46% | outcome [10] | outcome [11] | Potency [12] | outcome [13] | Potency [14] | outcome [15] | activation [16] -0.282% and -1.1% | max response [17] 5.28% and -9.5% | Potency [18] | max response [20] -2.5% and -2.48%

O=[N+]([O-])c1cc(Cl)c(Cl)cc1Cl
inactive: Potency [1] > 92 µM | Potency [2] | Potency [3] | outcome [4] | caspase-3 activation [5] 2.39% | outcome [6] | Potency [8] | outcome [10] | outcome [11] | Potency [12] | outcome [13] | Potency [14] | outcome [15] | activation [16] -0.111% | Potency [18] | max response [20] -0.165%
